Screens from PubChem BioAssay.
Rows were chosen to be rich in hits. Some 14% of all compounds tested hit in one or more screens of this group.
HSD17B inh = HSD17B dehydrogenase inhibition | Q99714 | recombinant HSD17B10, NADH fluorescence kinetic | Potency, µM (top dose mostly 57.1 µM), without a hit: at the top dose activity change, negative = inhibition, actives largely listed as inhibitors | actives 7.6% (n = 75,000) | AID 893;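 note: the protocol describes HADH2 (HSD17B10) and not the HSD17B4 of the title; potency is the fitted concentration of half-maximal effect; % is set by controls: 0 for no effect and ±100 for the full control effect; nearly all actives have a fitted effect of over 70% in size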
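Activity followed as NADH fluorescence increase (ex 360, em 450 nm) every 30 seconds for 4 min, using final 90 uM beta-hydroxybutyryl CoA and 1 mM NAD+. Recombinant His-tagged enzyme, 20 nM, pH 9.0 Tris buffer, 15 min compound preincubation.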
AID923 = qHTS Assay for Allosteric/Competitive Inhibitors of Caspase-1: Spectroscopic Profiling in AFC Spectral Region; AID 923, 2007; compound fluorescence, AFC spectral region (405/520 nm); actives 1.1% (n = 75,000); Potency, µM (highest dose often 57.5 µM), for inactives: at the highest dose fluorescence increase, most hits filed as activators; note: potency is the fitted concentration of half-maximal effect; 0% is about no effect
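Baseline compound fluorescence (AFC region, 405 nm ex/520 nm em) taken from the intercept of kinetic reads with 50 nM caspase-1 and 5 uM Ac-WEHD-AFC; normalized to an on-plate AFC standard curve; compounds titrated up to 57 uM.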
A350 fluor = compound fluoresces in the Alexa 350 spectral region | Compound autofluorescence, 340/450 nm, Alexa 350 dye-equivalents; stronger effect = higher value | max dye-equivalent concentration, M | actives 11% (n = 59,000); in the data active = max dye-equivalent concentration above about 10 nM; inconclusive = mostly about 1.1 nM to 9.6 nM
4-MU autofl = 4-MU region autofluorescence; compound autofluorescence, 340/450 nm, 4-MU equivalents; stronger effect = higher value; actives 11% (n = 59,000); max dye-equivalent concentration, M; in the data active = max dye-equivalent concentration above about 10 nM; inconclusive = mostly about 1.1 nM to 9.6 nM
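Compounds in 100 mM Tris, pH 8.0, incubated 15 min at room temperature, then fluorescence read at 340 nm excitation/450 nm emission. Signal converted to 4-MU dye-equivalent concentration using an on-plate six-point 4-MU standard curve.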
HADH2 inh = HADH2 (human) dehydrogenase inhibition. recombinant HADH2, NADH fluorescence, beta-hydroxybutyryl-CoA. Potency, µM (doses to about 57.1 µM), without a hit: at the highest dose activity change, negative = inhibition, actives largely listed as inhibitors. actives 3.4% (n = 73,000); note: potency is the fitted concentration of half-maximal effect; % is set by controls: 0 for no effect and ±100 for the full control effect; nearly all actives have a fitted effect of over 60% in size
Target sequence (Q99714 whole entry, looked up, one chain of several): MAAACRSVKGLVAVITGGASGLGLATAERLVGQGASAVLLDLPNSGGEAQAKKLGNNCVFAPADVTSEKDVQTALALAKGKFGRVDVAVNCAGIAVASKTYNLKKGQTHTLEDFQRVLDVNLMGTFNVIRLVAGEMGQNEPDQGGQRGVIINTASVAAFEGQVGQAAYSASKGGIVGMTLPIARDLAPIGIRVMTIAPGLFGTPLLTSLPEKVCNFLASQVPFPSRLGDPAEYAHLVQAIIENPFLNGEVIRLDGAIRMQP
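Buffer 100 mM Tris-HCl pH 9.0/0.01% Tween-20; HADH2 20 nM; NAD+ 1 mM; beta-hydroxybutyryl-CoA 90 uM (all final). 15 min cpd preincubation, RT.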
CRE-bla Fsk = alters forskolin-stimulated CRE reporter signaling in CHO cells; CHO CRE-bla reporter (cAMP response element driving beta-lactamase), forskolin EC10, beta-lactamase ratio; Potency, µM (titrated, usually from 38.2 µM), for inactives: top-dose activity change, negative = inhibition, most hits filed as activators; actives 2.5% (n = 71,000); AID 662; active = well fitted activation curve with a large enough effect in the signal ratio, with a control signal flat, not every such curve was filed as active; inconclusive = small, poorly fitted or top-dose-only effect, or effect the other way, or a change in a side signal; the % refers to the signal ratio; note: potency is the fitted concentration of half-maximal effect; % of control where 0% means no effect
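AC50 values, positive or negative, reflect shifts in EC10 NKH 477-induced CRE-bla reporter activity in CHO cells. Incubation lasted 3 h at 37 °C before CCF4 substrate (2 h, room temperature) and ratiometric 460/530 nm reading.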
* hit, by the source's call; i = inactive; ? = inconclusive; · = no result given; [ ] = remark or other dose. Unless noted, calls come from the whole dose curve; as a rule, active = well fitted curve in the direction sought with a large enough effect; inconclusive = small, poorly fitted or top-dose-only effect, or another doubt; inactive = no such curve, though single readings can be large; an effect the other way counts as inactive or inconclusive.

SMILES	HSD17B inh	AID923	A350 fluor	4-MU autofl	HADH2 inh	CRE-bla Fsk
Cc1cc(C)n(-c2ncc(-c3ccccc3)nn2)n1	-1.4%	-1.3%	·	·	?	?
Cc1cccc(Nc2ncc3c(n2)CC(C)CC3=O)c1 (configuration not stated)	7.8%	1.7%	?	i	8.8%	3.1%
COc1cc(OC)cc(C(=O)Nc2ccc(-c3nc4ccccc4o3)cc2)c1	·	0.7%	·	·	31.6µM*	18.1%
Cn1c(C(=O)Nc2ccc3c(c2)OCO3)cc2c(=O)n(C)c3ccccc3c21	i	1.3%	·	·	25.5%	1.58µM*
COc1ccc(Cc2nnc(NC(=O)Cc3cccs3)s2)cc1OC	20µM*	-0.3%	i	i	12.6µM*	?
Cc1cc(C)nc(Sc2nc(C)nc3c2oc2ccccc23)n1	-5.8%	-0.2%	?	i	-7.1%	1.7%
CC1CCN(CC(=O)NCc2ccccc2)CC1	8.7%	-0.1%	i	i	-5.0%	-3.3%
CC(C)(C)c1cc(=O)n2c(C#N)c(C#N)nc2[nH]1	31.6µM*	-0.5%	7.57e-08M*	8.05e-08M*	20µM*	?
CCOC(=O)c1cc2c(ccn2C)n1CC(=O)N1CCC(Cc2ccccc2)CC1	-10.0%	4.2%	?	i	23.9%	?
CC(=O)Nc1c(C(=O)c2ccc(F)cc2)oc2ccccc12	0.6%	3.0%	1.26e-08M*	1.39e-08M*	-2.6%	1.6%
COc1cc(C(=O)Nc2ccc(NC(=O)C(C)C)nc2)cc(OC)c1OC	4.1%	-1.2%	i	i	-2.2%	20.7%
COC1=C(OC)C(=O)c2ccccc2C1=O	16.2%	-5.5%	1.95e-07M*	1.53e-07M*	-15.6%	?
COC(=O)c1ccc(CSc2ccc3nnc(-c4cccnc4)n3n2)o1	10.2%	1.7%	·	·	-11.3%	?
CCCCCCNC(=O)c1c(N)n(/N=C/c2ccco2)c2nc3ccccc3nc12	-13.2%	7.5%	3.21e-08M*	2.69e-08M*	1.6%	?
CSc1nnc(C)c(=O)[nH]1	·	·	i	i	·	·
O=C(O)CCc1ccc(-c2ccc(F)cc2)n1CC(=O)O	31.6µM*	9.4%	?	?	-27.8%	-6.8%
COc1ccc2[nH]c(=O)c(CN(C(=O)c3cccnc3)c3ccccc3OC)cc2c1	25.1µM*	4.4%	3.49e-07M*	2.65e-07M*	?	15.0%
COC(=O)c1ccccc1NC(=O)NC1CCN(Cc2ccccc2)CC1	25.1µM*	1.4%	i	i	-5.7%	0.7%
CCCCCCSc1ncc(C#N)c(N)n1	?	4.0%	?	1.02e-08M*	-7.0%	?
COC(=O)C1(C)NC(=O)c2ccccc2N1 (configuration not stated)	31.6µM*	-0.4%	·	·	?	-4.0%
COc1ccc(CCNC(=O)CSCc2n[nH]c(=O)[nH]2)cc1OC	83.7%	-0.6%	i	i	4.2%	-9.0%
N#C/C(=C\c1ccc(O)c(O)c1)C(=O)NCCCc1ccccc1	31.6µM*	-2.2%	?	?	?	?
O=C(NC1CCCC1)C1CCCN1C(=O)Nc1ccc(Cl)cc1 (configuration not stated)	1.5%	0.5%	i	i	-12.0%	-2.8%
Cc1sc2ncnc(SC(C)C#N)c2c1C (configuration not stated)	-4.7%	-2.4%	?	i	3.0%	5.01µM*
COc1cc(NC(=O)Cc2ccc(Cl)cc2)ccc1NC(=O)c1ccco1	20µM*	0.0%	?	?	67.6%	-19.8%
SMILES	HSD17B inh	AID923	A350 fluor	4-MU autofl	HADH2 inh	CRE-bla Fsk
Cc1cccc(S(=O)(=O)Nc2nc3ccccc3nc2NCc2ccco2)c1	25.1µM*	3.7%	1.26e-07M*	1.03e-07M*	-26.1%	?
COCCOc1ccc(C(F)(F)F)cc1Nc1nc2ccccc2o1	25.1µM*	0.1%	i	i	?	?
Cc1sccc1C1C(C#N)=C(N)SC(N)=C1C#N	·	·	1.5e-08M*	1.2e-08M*	·	·
CN(N=O)c1ccc(/C=C\c2ccnc3ccccc23)cc1	3.98µM*	-0.6%[11.5 µM]	2.77e-07M*	2.51e-07M*	-21.6%[11.4 µM]	11.6%[7.6 µM]
Cc1ccccc1CSc1ncc(C#N)c(N)n1	-9.8%	10.2%	?	1.8e-08M*	-2.1%	?
CCCCCn1c(=O)[nH]c2cc(C(=O)NCc3ccc4c(c3)OCO4)ccc2c1=O	?	0.4%	1.21e-08M*	1.33e-08M*	-0.4%	-5.4%
COc1cccc(-n2c(SCC(=O)Nc3cc(C)on3)nc3c([nH]c4ccccc43)c2=O)c1	?	-0.2%	·	·	?	3.98µM*
CCN(CC)S(=O)(=O)c1ccc(NC(=O)c2cccc3c2C(=O)N(CCOC)C3)cc1	?	-0.4%	1.17e-07M*	1.08e-07M*	21.4%	?
Nc1nnc(SCC(=O)Nc2ccc(F)c(Cl)c2)n1-c1ccccc1	?	2.7%	3.04e-08M*	2.49e-08M*	72.1%	24.1%
CC(=O)c1cccc(NC(=O)C2CCN(S(=O)(=O)c3ccc(F)cc3)CC2)c1	5.0%	1.1%	·	·	-1.2%	-4.9%
COc1ccccc1NC(=O)Nc1ccnn1C1CCCCC1	5.5%	-1.3%	i	i	0.4%	22.9%
CCOc1cc(NC(=O)c2ccco2)c(OCC)cc1NC(=O)Cc1cccc(OC)c1	?	2.4%	?	?	?	?
CCOCCCn1c(=S)[nH]c2cc(C(=O)NCCN(CC)CC)ccc2c1=O	-10.6%	0.0%	?	?	3.8%	?
Cc1cccc(-c2cc3nc4c(c(N5CCOCC5)n3n2)CCCC4)c1	?	1.2%	?	1.39e-08M*	-1.8%	2.51µM*
CCCCCc1nnc(NC(=O)Cc2cccs2)s1	25.1µM*	-0.5%	?	i	7.94µM*	-2.0%
Cc1ccc(Cl)cc1N1CCN(C(=O)c2ccc(NS(=O)(=O)c3c(C)noc3C)cc2)CC1	1.0%	0.6%	i	i	-2.8%	2.51µM*
O=S(=O)(c1ccc2c(c1)OCCO2)N1CCN(c2cccc(Cl)c2)CC1	-2.3%	0.0%	i	i	5.2%	?
COc1ccc2[nH]c3c(N4CCN(Cc5ccc6c(c5)OCO6)CC4)ncnc3c2c1	·	·	4.11e-08M*	3.41e-08M*	·	·
O=C(O)c1ccn(Cn2cnc3ccccc32)n1	-0.1%	1.0%	i	i	-7.2%	-8.3%
O=C(CSc1nnc(-c2ccccc2)o1)n1c2c(c3ccccc31)CCCC2	6.5%	-1.9%	i	i	6.6%	-7.6%
